Test results reported in ChEMBL document CHEMBL2218924, “A broad activity screen in support of a chemogenomic map for kinase signalling research and drug discovery” (Biochem J, 2013).

Legend:
[1] = target: Ribosomal protein S6 kinase beta-1 (Homo sapiens) (UniProt P23443); settings: at 1 µM
[2] = target: Ribosomal protein S6 kinase beta-1 (Homo sapiens) (UniProt P23443); settings: at 10 µM
[3] = target: Serine/threonine-protein kinase Nek6 (Homo sapiens) (UniProt Q9HC98); settings: at 1 µM
[4] = target: Serine/threonine-protein kinase Nek6 (Homo sapiens) (UniProt Q9HC98); settings: at 10 µM
[5] = target: Serine/threonine-protein kinase Nek7 (Homo sapiens) (UniProt Q8TDX7); settings: at 1 µM
[6] = target: Serine/threonine-protein kinase Nek7 (Homo sapiens) (UniProt Q8TDX7); settings: at 10 µM
[7] = target: T1, Serine/threonine-protein kinase NLK (Homo sapiens) (UniProt Q9UBE8); settings: at 1 µM
T1 sequence (whole entry): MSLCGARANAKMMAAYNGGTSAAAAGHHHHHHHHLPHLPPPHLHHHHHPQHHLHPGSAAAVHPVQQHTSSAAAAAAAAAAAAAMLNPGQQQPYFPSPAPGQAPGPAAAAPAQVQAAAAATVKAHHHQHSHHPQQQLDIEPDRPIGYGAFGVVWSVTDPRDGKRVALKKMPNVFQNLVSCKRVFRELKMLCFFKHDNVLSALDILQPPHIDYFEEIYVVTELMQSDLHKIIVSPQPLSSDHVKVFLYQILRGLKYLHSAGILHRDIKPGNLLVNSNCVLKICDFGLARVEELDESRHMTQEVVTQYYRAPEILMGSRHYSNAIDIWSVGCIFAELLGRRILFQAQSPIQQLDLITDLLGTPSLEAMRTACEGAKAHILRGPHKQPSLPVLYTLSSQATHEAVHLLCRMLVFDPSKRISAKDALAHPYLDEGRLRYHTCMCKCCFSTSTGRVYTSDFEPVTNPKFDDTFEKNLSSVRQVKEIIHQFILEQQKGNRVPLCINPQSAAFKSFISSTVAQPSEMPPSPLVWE

[8] = target: T1, Serine/threonine-protein kinase NLK (Homo sapiens); settings: at 10 µM
[9] = target: Serine/threonine-protein kinase PAK 2 (Homo sapiens) (UniProt Q13177); settings: at 1 µM
[10] = target: Serine/threonine-protein kinase PAK 2 (Homo sapiens) (UniProt Q13177); settings: at 10 µM
[11] = target: Serine/threonine-protein kinase PAK 4 (Homo sapiens) (UniProt O96013); settings: at 1 µM
[12] = target: Serine/threonine-protein kinase PAK 4 (Homo sapiens) (UniProt O96013); settings: at 10 µM
[13] = target: Serine/threonine-protein kinase PAK 5 (Homo sapiens) (UniProt Q9P286); settings: at 1 µM
[14] = target: Serine/threonine-protein kinase PAK 5 (Homo sapiens) (UniProt Q9P286); settings: at 10 µM
[15] = target: Serine/threonine-protein kinase PAK 6 (Homo sapiens) (UniProt Q9NQU5); settings: at 1 µM
[16] = target: Serine/threonine-protein kinase PAK 6 (Homo sapiens) (UniProt Q9NQU5); settings: at 10 µM
[17] = target: PAS domain-containing serine/threonine-protein kinase (Homo sapiens) (UniProt Q96RG2); settings: at 10 µM
[18] = target: Activated CDC42 kinase 1 (Homo sapiens) (UniProt Q07912); settings: at 1 µM
[19] = target: Activated CDC42 kinase 1 (Homo sapiens) (UniProt Q07912); settings: at 10 µM
[20] = target: ALK tyrosine kinase receptor (Homo sapiens) (UniProt Q9UM73); settings: at 1 µM

Chain of Serine/threonine-protein kinase Nek7 (Homo sapiens) (Q8TDX7 whole entry, looked up): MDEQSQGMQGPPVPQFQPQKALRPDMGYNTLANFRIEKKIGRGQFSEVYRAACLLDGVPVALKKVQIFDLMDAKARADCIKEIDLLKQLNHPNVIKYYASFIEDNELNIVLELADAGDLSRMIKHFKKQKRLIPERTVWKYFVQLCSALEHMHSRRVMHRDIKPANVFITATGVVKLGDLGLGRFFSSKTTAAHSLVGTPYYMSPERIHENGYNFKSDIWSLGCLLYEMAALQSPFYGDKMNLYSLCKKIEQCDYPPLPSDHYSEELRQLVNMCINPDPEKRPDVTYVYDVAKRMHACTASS
Chain of Serine/threonine-protein kinase PAK 6 (Homo sapiens) (Q9NQU5 whole entry, looked up, the tested form may be a part): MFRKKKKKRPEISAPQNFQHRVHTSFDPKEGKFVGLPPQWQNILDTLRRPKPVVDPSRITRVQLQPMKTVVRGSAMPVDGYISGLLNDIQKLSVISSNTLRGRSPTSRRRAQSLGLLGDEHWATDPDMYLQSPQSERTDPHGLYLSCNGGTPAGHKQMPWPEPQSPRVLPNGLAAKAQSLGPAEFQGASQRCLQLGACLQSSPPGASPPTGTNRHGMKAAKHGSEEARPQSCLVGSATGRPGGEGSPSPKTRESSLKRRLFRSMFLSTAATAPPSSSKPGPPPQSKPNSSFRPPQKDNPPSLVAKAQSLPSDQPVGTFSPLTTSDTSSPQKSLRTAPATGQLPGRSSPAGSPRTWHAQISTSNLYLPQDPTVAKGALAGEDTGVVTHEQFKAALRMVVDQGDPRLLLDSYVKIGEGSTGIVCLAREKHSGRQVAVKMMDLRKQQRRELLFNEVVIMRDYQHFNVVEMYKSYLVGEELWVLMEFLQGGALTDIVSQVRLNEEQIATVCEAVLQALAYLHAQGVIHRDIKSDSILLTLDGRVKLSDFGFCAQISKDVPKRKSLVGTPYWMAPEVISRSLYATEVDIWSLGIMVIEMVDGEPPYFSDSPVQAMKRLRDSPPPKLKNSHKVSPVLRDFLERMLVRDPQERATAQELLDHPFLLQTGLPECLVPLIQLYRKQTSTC
Chain of Ribosomal protein S6 kinase beta-1 (Homo sapiens) (P23443 whole entry, looked up): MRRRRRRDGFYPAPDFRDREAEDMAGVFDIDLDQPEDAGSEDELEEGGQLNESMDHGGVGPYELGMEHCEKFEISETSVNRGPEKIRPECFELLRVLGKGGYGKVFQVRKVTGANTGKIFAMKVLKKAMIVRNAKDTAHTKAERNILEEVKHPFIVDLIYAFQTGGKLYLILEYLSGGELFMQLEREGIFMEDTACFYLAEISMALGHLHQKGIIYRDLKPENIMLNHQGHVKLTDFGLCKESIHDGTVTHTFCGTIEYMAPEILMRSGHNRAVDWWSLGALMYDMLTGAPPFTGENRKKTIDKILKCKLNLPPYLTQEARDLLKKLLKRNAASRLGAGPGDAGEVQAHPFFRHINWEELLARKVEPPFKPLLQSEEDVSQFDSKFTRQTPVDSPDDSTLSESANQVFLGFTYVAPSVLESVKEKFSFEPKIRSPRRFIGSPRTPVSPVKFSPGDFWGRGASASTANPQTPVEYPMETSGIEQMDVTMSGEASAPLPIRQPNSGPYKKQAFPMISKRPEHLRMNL
Chain of Serine/threonine-protein kinase PAK 4 (Homo sapiens) (O96013 whole entry, looked up): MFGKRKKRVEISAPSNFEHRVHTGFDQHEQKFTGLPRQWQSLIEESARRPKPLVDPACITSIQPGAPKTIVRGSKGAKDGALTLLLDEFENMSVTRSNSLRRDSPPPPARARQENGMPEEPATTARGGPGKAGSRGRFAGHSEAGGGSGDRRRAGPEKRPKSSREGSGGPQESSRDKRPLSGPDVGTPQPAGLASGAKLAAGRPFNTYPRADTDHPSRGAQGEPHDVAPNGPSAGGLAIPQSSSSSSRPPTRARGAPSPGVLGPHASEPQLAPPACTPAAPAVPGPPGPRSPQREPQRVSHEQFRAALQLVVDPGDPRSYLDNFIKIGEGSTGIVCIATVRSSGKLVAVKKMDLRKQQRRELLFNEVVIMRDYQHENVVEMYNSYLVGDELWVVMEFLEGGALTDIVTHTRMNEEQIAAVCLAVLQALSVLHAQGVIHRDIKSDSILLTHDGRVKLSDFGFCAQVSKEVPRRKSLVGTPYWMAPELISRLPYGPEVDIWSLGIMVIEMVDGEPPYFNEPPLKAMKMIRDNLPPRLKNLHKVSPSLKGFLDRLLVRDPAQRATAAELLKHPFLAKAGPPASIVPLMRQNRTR
Chain of Activated CDC42 kinase 1 (Homo sapiens) (Q07912 whole entry, looked up): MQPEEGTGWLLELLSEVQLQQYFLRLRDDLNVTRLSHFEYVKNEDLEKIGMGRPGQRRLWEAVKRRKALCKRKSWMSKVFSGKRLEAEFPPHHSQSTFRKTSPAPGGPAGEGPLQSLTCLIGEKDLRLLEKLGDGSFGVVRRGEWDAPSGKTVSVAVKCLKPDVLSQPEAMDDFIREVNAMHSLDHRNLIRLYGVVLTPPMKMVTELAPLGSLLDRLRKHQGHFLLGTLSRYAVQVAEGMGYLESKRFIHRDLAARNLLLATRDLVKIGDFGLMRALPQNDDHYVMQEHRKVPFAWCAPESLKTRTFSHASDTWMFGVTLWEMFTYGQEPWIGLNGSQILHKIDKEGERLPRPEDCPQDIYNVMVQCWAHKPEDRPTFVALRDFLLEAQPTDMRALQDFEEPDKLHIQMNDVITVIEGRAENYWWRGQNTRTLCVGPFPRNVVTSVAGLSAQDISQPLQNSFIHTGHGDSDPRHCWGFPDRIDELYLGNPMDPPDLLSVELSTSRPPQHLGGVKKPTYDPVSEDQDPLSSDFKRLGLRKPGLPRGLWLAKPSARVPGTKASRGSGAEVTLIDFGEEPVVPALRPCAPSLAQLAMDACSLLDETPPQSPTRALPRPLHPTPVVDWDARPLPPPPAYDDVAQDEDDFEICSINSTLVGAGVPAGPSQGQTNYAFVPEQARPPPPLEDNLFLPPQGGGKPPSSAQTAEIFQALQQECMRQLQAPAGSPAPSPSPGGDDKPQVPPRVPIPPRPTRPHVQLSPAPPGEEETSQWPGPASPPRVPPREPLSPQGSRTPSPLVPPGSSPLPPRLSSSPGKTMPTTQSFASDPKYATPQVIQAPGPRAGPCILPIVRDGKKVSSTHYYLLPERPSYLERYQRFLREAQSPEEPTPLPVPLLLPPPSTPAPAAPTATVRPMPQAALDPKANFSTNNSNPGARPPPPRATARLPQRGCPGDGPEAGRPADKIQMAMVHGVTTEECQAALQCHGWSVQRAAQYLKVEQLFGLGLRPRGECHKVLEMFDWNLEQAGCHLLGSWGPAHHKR
Chain of Serine/threonine-protein kinase Nek6 (Homo sapiens) (Q9HC98 whole entry): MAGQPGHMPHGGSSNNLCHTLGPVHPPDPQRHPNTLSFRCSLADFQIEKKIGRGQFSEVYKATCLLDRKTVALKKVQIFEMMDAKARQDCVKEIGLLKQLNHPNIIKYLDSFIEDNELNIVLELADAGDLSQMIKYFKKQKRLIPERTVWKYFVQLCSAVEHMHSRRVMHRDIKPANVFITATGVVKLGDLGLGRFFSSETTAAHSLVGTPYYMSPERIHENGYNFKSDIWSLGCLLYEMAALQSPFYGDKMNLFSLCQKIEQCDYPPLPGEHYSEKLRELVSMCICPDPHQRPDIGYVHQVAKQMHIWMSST
Chain of Serine/threonine-protein kinase PAK 5 (Homo sapiens) (Q9P286 whole entry, looked up): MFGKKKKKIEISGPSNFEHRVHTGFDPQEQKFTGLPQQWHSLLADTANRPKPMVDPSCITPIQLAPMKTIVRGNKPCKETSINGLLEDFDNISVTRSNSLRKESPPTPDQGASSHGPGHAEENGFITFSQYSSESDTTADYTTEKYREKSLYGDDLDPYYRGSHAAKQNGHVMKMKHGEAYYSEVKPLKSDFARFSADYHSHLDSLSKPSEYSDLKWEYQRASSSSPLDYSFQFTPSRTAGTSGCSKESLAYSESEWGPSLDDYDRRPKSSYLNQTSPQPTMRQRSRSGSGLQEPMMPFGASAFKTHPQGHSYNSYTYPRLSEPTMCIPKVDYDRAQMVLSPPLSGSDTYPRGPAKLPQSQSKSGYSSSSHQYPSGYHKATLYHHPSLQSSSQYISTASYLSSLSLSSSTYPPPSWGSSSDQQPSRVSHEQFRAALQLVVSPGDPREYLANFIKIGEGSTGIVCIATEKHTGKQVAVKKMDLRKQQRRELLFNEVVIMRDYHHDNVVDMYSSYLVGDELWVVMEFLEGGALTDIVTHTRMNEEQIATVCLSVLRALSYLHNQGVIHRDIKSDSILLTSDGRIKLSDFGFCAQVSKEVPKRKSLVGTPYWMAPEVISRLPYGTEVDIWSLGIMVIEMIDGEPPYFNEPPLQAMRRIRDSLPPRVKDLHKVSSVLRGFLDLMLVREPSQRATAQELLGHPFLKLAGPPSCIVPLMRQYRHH
Chain of Serine/threonine-protein kinase PAK 2 (Homo sapiens) (Q13177 whole entry): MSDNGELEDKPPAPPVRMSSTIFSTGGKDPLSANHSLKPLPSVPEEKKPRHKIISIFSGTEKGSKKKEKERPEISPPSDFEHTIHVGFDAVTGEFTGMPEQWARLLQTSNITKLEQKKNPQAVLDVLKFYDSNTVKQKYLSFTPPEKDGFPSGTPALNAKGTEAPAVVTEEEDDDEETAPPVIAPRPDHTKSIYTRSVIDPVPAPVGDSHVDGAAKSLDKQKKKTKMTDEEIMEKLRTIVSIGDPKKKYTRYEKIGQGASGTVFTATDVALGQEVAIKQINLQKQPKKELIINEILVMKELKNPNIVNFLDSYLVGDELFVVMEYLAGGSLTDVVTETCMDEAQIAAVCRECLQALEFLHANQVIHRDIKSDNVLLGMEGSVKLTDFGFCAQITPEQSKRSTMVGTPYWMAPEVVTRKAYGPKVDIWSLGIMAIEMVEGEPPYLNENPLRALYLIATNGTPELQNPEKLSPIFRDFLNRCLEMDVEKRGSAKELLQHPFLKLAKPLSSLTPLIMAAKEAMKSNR

Compound	residual activity [1]	residual activity [2]	residual activity [3]	residual activity [4]	residual activity [5]	residual activity [6]	residual activity [7]	residual activity [8]	residual activity [9]	residual activity [10]	residual activity [11]	residual activity [12]	residual activity [13]	residual activity [14]	residual activity [15]	residual activity [16]	residual activity [17]	residual activity [18]	residual activity [19]	residual activity [20]
CCOc1cc2ncnc(Nc3cccc(Br)c3)c2cc1OCC	109%	54%	112% (inactive)	125%	102% (inactive)	101% (inactive)	78%	34%	102%	75%	100%	79%	111%	82%	100%	96%	56%	28%	5%	75%
O=[N+]([O-])c1ccc(-c2nc(-c3ccc(F)cc3)c(-c3ccncc3)[nH]2)cc1	122%	62%	109% (inactive)	123%	99% (inactive)	111% (inactive)	31%	40%	105%	101%	108%	98%	94%	96%	102%	105%	119%	50%	11%	83%
Oc1c2ccccc2c2c3c(cccc13)N=N2	55%	14%	107% (inactive)	101%	99% (inactive)	89% (inactive)	78%	71%	96%	86%	88%	45%	99%	64%	91%	49%	81%	50%	12%	61%
O=C1NC(=O)/C(=C/c2ccc3c(c2)OC(F)(F)O3)S1	73%	35%	84% (inactive)	93%	100% (inactive)	97% (inactive)	107%	84%	104%	76%	102%	95%	80%	70%	81%	78%	37%	96%	70%	69%
Cn1cc(/C=C2\C(=O)Nc3ccc(S(N)(=O)=O)cc32)c2ccccc21	29%	11%	100% (inactive)	112%	103% (inactive)	89% (inactive)	104%	84%	124%	91%	28%	7%	41%	26%	46%	22%	71%	60%	36%	56%
Cn1cnc2cc3c(Nc4cccc(Br)c4)ncnc3cc21	95%	71%	104% (inactive)	104%	100% (inactive)	103% (inactive)	93%	73%	93%	90%	100%	89%	98%	90%	90%	106%	77%	66%	16%	85%
CC#CC(=O)Nc1cc2c(Nc3ccc(F)c(Cl)c3)ncnc2cn1	96%	98%	82% (inactive)	91%	94% (inactive)	100% (inactive)	93%	79%	82%	81%	99%	91%	104%	107%	102%	96%	99%	86%	71%	81%
Ic1cccc(CSc2nnc(-c3ccncc3)o2)c1	55%	32%	113% (inactive)	115%	101% (inactive)	81% (inactive)	89%	89%	104%	92%	91%	84%	91%	72%	89%	73%	106%	75%	60%	73%
CN(C)c1ccc(/C=C2\C(=O)Nc3ccccc32)cc1	69%	29%	108% (inactive)	107%	118% (inactive)	116% (inactive)	110%	88%	96%	100%	100%	83%	95%	77%	83%	77%	23%	89%	62%	80%
COc1ccc(CNc2nc(N(CCO)CCO)nc3c2ncn3C(C)C)cc1	74%	49%	107% (inactive)	96%	96% (inactive)	86% (inactive)	89%	86%	102%	87%	89%	56%	95%	66%	87%	63%	129%	70%	51%	80%
Cc1nc2cc3nc(-c4cccs4)cnc3cc2n1C	98%	112%	104% (inactive)	112%	102% (inactive)	107% (inactive)	104%	95%	99%	86%	95%	101%	106%	105%	111%	102%	86%	107%	74%	93%
Cc1ccc(NC2=CC(=O)c3sc(C)nc3C2=O)cc1	115%	78%	106% (inactive)	104%	109% (inactive)	92% (inactive)	86%	85%	93%	92%	98%	93%	121%	94%	102%	80%	82%	80%	71%	86%
O=C(Nc1cccc(Nc2cc(Nc3cccc(C(F)(F)F)c3)ncn2)c1)C1CC1	92%	110%	99% (inactive)	126%	95% (inactive)	93% (inactive)	63%	27%	116%	83%	94%	79%	100%	98%	104%	90%	64%	79%	26%	88%
CO[C@H]1[C@@H](OC)C[C@H](C)[C@@H](OC)C2=CC(=O)C=C(NC(=O)/C(C)=C/C=C/[C@H](OC)[C@@H](OC(N)=O)/C(C)=C/[C@@H]1C)C2=O	75%	43%	103% (inactive)	112%	89% (inactive)	76% (inactive)	110%	83%	108%	83%	106%	92%	92%	64%	99%	84%	59%	92%	72%	71%
C[C@@H](N)[C@H]1CC[C@H](C(=O)Nc2ccncc2)CC1	101%	71%	106% (inactive)	107%	111% (inactive)	112% (inactive)	100%	101%	106%	104%	92%	77%	104%	106%	117%	109%	85%	97%	95%	116%
COc1cccc(-c2cc(=O)c3ccccc3o2)c1N	119%	106%	114% (inactive)	114%	111% (inactive)	106% (inactive)	107%	87%	103%	102%	105%	96%	122%	99%	96%	89%	101%	83%	70%	95%
NC(=O)c1ccc2[nH]c(-c3ccc(Oc4ccc(Cl)cc4)cc3)nc2c1	92%	90%	117% (inactive)	113%	102% (inactive)	104% (inactive)	88%	59%	111%	82%	97%	92%	99%	113%	110%	103%	123%	77%	61%	75%
CC(=O)O/N=C1\C(=C2\C(=O)Nc3cc(Br)ccc32)Nc2ccccc21	84%	36%	108% (inactive)	110%	98% (inactive)	111% (inactive)	90%	80%	104%	100%	100%	67%	88%	63%	89%	67%	108%	48%	15%	58%
COc1ccc(C(=O)Nc2sc3c(c2C(N)=O)CCCC3)cc1OC	106%	83%	90% (inactive)	103%	87% (inactive)	83% (inactive)	88%	90%	96%	90%	92%	86%	104%	116%	95%	93%	90%	77%	54%	56%
CNc1cc2c(Nc3cccc(Br)c3)ncnc2cn1	126%	145%	94% (inactive)	108%	94% (inactive)	95% (inactive)	87%	45%	111%	99%	88%	65%	97%	104%	101%	89%	57%	46%	11%	78%
Cc1ccc(S(=O)(=O)/C=C/C#N)cc1	133%	102%	99% (inactive)	108%	114% (inactive)	87% (inactive)	101%	92%	107%	98%	99%	95%	106%	106%	95%	84%	86%	81%	75%	99%
O=C1NC(=O)c2c1c1c3ccccc3[nH]c1c1[nH]c3cc(Br)ccc3c21	92%	52%	121% (inactive)	117%	103% (inactive)	89% (inactive)	82%	93%	122%	106%	94%	92%	101%	85%	77%	58%	96%	64%	61%	91%
COc1cc2ncnc(Nc3ccc(O)c(Br)c3)c2cc1OC	60%	31%	86% (inactive)	110%	99% (inactive)	96% (inactive)	69%	30%	104%	80%	89%	77%	98%	98%	123%	104%	8%	14%	1%	19%
c1ccc2c(-c3ccncc3)c[nH]c2c1	53%	31%	95% (inactive)	110%	95% (inactive)	95% (inactive)	96%	73%	98%	82%	93%	80%	97%	103%	106%	103%	20%	80%	49%	76%
CC(C)n1cnc2/c(=N/c3cccc(Cl)c3)nc(NCCO)[nH]c21	36%	15%	118% (inactive)	98%	102% (inactive)	84% (inactive)	88%	70%	109%	98%	62%	15%	80%	33%	43%	25%	114%	14%	5%	81%
